These results are taken from PubChem BioAssay AID651612 (The Scripps Research Institute Molecular Screening Center, 2012).

Out of some 2,200 compounds screened, about 1,500 (68%) were called active. The set was probably picked from earlier hits. A selection follows. Values without a mark were called inactive. Cut-off read from the data, not from the text of the source: active = inhibition above about 23%; inactive = the rest.

Chain of Perilipin-5 (Homo sapiens) + 1-acylglycerol-3-phosphate O-acyltransferase ABHD5 (Homo sapiens) (Q00G26 whole entry, looked up): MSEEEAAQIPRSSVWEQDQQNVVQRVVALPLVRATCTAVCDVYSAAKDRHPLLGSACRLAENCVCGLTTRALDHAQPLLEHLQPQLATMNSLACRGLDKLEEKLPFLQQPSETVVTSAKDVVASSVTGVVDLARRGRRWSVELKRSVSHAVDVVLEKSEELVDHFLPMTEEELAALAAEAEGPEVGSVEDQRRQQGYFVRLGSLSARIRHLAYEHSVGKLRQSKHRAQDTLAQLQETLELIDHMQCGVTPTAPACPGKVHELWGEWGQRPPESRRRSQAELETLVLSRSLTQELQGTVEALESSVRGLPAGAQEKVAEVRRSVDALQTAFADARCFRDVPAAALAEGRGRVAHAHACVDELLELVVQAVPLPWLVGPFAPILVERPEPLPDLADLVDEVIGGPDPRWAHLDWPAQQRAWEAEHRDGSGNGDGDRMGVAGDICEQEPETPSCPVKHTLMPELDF
Chain of Perilipin-5 (Homo sapiens) + 1-acylglycerol-3-phosphate O-acyltransferase ABHD5 (Homo sapiens) (Q8WTS1 whole entry, looked up): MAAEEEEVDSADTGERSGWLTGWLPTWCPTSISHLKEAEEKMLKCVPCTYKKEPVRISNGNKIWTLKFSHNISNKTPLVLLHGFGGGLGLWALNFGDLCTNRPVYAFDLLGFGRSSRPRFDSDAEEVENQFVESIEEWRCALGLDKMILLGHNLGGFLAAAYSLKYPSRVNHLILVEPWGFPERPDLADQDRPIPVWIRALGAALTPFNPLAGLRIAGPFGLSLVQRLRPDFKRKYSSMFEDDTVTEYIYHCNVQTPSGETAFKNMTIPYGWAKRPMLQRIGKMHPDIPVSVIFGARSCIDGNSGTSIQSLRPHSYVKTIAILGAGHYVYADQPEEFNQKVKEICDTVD

The assay concerns the target Perilipin-5 (Homo sapiens) + 1-acylglycerol-3-phosphate O-acyltransferase ABHD5 (Homo sapiens) (UniProt Q00G26+Q8WTS1). Briefly: ABHD5-PLIN5 interaction inhibitors, confirmation, biochemical, luminescence (AID 651612).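 Note: 0% = DMSO vehicle wells.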 The conditions noted are these: at 4 µM, active compounds read high.
Broadly, the inhibition is the relative decrease from the control value, in per cent. `NC(=O)c1nsc(C(=O)N(CC(=O)NCc2ccc(F)cc2)Cc2ccco2)c1N`: the inhibition is 4.49%.
`COCCN(CCOC)c1nc(N)c2c(N)nc3c(c2c1C#N)CC(=O)N3Cc1ccc(Cl)cc1`: the inhibition is 32.1% (active).
For the compound `O=C(c1cccnc1)N(c1cc2sc(=O)oc2c2ccccc12)S(=O)(=O)c1ccccc1`, the inhibition is -3.41%.
For the compound `O=c1[nH]c(/C=C\c2cccc(C(F)(F)F)c2)nc(O)c1[N+](=O)[O-]`, the inhibition was 83.9% (active).
On to `CCOC(=O)C(=Cc1ccccc1)C(=O)c1ccccc1`, for which the inhibition was 98.5% (active).
`Cc1ccc2nc(-c3ccco3)c(Cc3cccc(Cl)c3)n2c1`: the inhibition was 26.5% (active).
With `COC(C/C=C/C(=O)[C@@H](C)OCc1ccccc1)OC`, the inhibition is 41.6% (active).
With `CCCOc1ccc(C(=O)C(CCC(CNCC)C(=O)c2ccc(OCCC)cc2)CNCC)cc1` (centres undefined), the inhibition is 19.7%.
To `Cc1[nH]c(=O)c(C(=O)/C=C/c2ccccc2)c2c1CCCC2` belongs 56.5% (active); to `CCn1c(SC)nc(O)c(C(c2ccc(OC)c(O)c2)c2c(O)nc(SC)n(CC)c2=O)c1=O`, 62% (active).
For the compound `Cc1cc2c(c(=O)n1Cc1ccco1)C(c1ccccc1)C(C#N)=C(N)O2` (centres undefined), the inhibition was 19%.
Consider `O=[N+]([O-])/C=C/c1ccc2c(ccn2Cc2ccccc2)c1`, for which the inhibition is 103% (active).
As for `O=C(/C=C(O)/C=C/c1ccc(O)cc1)/C=C/c1ccc(O)cc1`, the inhibition is 63.4% (active).
The same measure for `Cc1cc(C)c(NC(=O)C[N+](C)(C)CC(O)COc2cccc3ccccc23)c(C)c1` (centres undefined): 22.2% (active); for `O=[N+]([O-])c1c(NCCO)cc(Sc2nc3ccccc3s2)c2nonc12`: 51.7% (active); for `Cc1cccc(NC(=O)c2ccc3nsnc3c2)c1C`: 2.22%.
Regarding `COc1ccc(CCNC(=O)c2nnc(CS(=O)(=O)c3ccccc3)o2)cc1OC`, the inhibition was 6.71%.
The same measure for `COC(=O)/C=C\C(=O)Nc1cccc([N+](=O)[O-])c1`: 83.5% (active).
Regarding `COc1ccc2c(c1OC)C(=O)OC2Nc1nc(-c2ccccc2)cs1` (centres undefined), the inhibition is 61.3% (active).
The same measure for `Cc1cccc(C)c1NC(=O)C(Cl)C(=O)c1ccccc1` (centres undefined): 68.9% (active); for `CCC(C(=O)OCCN(CC)CC)c1ccccc1` (centres undefined): 79.4% (active); for `Cc1nnnn1/C(=C\c1ccccc1)C(=O)OCC(=O)N1CC2(C)CC1CC(C)(C)C2` (centres undefined): 54.9% (active).
For the compound `COc1ccc(CNC(=O)/C(C#N)=C/c2cccc(OC)c2OC)cc1`, the inhibition is 56.6% (active).
`CCOC(=O)C(=Cc1ccccc1OC)C(=O)OCC`: the inhibition was 60.3% (active).
To `CC(=O)Nc1ccc(C=CC(=O)c2ccc([N+](=O)[O-])cc2)cc1` belongs 84.1% (active); to `Cc1ccc(SC(CC(=O)c2ccc(C(C)(C)C)cc2)C(=O)O)cc1` (centres undefined), 36.4% (active).
For the compound `CCN(CC)CCN(C(=O)c1ccc2c(c1)CCCC2)c1nc2c(OC)cccc2s1`, the inhibition is 7.79%.
As to `O=C1C=C(c2ccc(Cl)cc2)C(=O)N1Nc1ccccc1`, the inhibition is 102% (active).
Turning to `Nc1cccc(OCCCCCOc2cccc(N)c2)c1`, the inhibition is 3.48%.
With `Cc1cc(-c2n[nH]c(=S)n2/N=C/C(Br)=C/c2ccccc2)n[nH]1`, the inhibition is 63% (active).
In the case of `CC(C)(C)C1C/C(=C/c2ccco2)C(=O)/C(=C/c2ccco2)C1` (centres undefined), the inhibition is 77.8% (active).
In the case of `COc1ccc(-c2cc(C(F)(F)F)nc(S(C)(=O)=O)n2)cc1OC`, the inhibition is 52.6% (active).
Turning to `CC1(C)CCSC(/C=C/c2ccccc2)=N1`, the inhibition is 77.3% (active).
To `OC(CNCC1CCCO1)Cn1c2ccc(Br)cc2c2cc(Br)ccc21` (centres undefined) belongs 12.6%; to `Cc1nc2sc(C(c3ccco3)N3CCOCC3)c(O)n2n1` (centres undefined), 5.85%.
To `CCN(CCCNC(=O)c1ccc2c(c1)NC(=O)CN2C)c1cccc(C)c1` belongs 50.9% (active); to `COc1ccc(-n2cc(CNC3CCOCC3)c(-c3cccc(F)c3)n2)cc1`, 2.9%; to `Cc1cccc(C)c1NC(=O)C(c1ccc(C(F)(F)F)cc1)n1c(=O)c(-c2ccco2)nc2ccccc21` (centres undefined), 80.6% (active).
Consider `O=c1[nH][nH]c2c1[C@H](c1ccc(Cl)cc1)O[C@H](CCc1ccccc1)C2`, for which the inhibition is 2.53%.
Consider `CN1CCC[C@@H]1CCO[C@](C)(c1ccccc1)c1ccc(Cl)cc1`, for which the inhibition was 27.9% (active).
`O=C(/C(=C/c1cccc(Cl)c1)c1nc2ccccc2[nH]1)c1ccccc1`: the inhibition is 98.9% (active).
`COC(=O)c1nc(NC(=O)c2ccc(C(C)(C)C)cc2)n[nH]1`: the inhibition was 10.3%.
The same measure for `Cc1ccc(NC(=O)c2cc(-c3ccc(C)o3)nc3ccccc23)nc1`: 24% (active).
On to `COc1ccc2c(c1)c(=Cc1ccc(N(C)C)cc1)c1cc(-c3ccccc3)[n+](C)n12`, for which the inhibition was 28.5% (active).
As to `O=C(Nc1ccccc1Cl)/C(Cl)=C(\Cl)S(=O)c1ccccc1` (centres undefined), the inhibition is 101% (active).
For `O=C1C(Cl)=C(Oc2ccccc2)C(=O)c2ccccc21`, the inhibition is 85.3% (active).
As to `Cc1cccc(C=CC(=O)c2ccc(Cl)cc2)c1`, the inhibition is 84.9% (active).
To `CC1(C(=O)NCc2cccc3ccccc23)CCN1Cc1ccc(-c2ccccc2)o1` (centres undefined) belongs 16.1%; to `COc1ccc(C(C[N+](=O)[O-])n2nc(C)cc2C)cc1` (centres undefined), 62.2% (active).
